# Test results published in PubChem BioAssay.
# The source made the active and inactive calls.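 The calls were made as follows, unless noted: active = fluorescence slope higher than the sample average by over 3 SD (cut at about -0.22 in these data, passing the limit was not always enough); inactive = the rest.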
# How the values were obtained:
# [1] = inhibitors of TNFa-induced NFkB p65 translocation, primary screen, imaging, HUVEC, MLSMR starter and 10KST1 sets (AID 438;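 active = inhibition above 20% together with a positive visual image hit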;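 also: compound added about 3h40 before a 20 min TNFalpha stimulation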;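 as to inhibition: signal is the nuclear over cytoplasmic p65 intensity ratio per well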); details: HUVEC TNFa-induced p65 nuclear translocation; cell count: measured here: nuclei count (cytotoxicity indicator), at 2.08 µM; inhibition: at 2 µM, stronger effect = higher value, 0% TNFa-plus-vehicle, 100% no-TNFa wells
# [2] = reduction of polyQ htt aggregates in cells – imaging, exon1htt(103Q)mCFP cells, high-content imaging, primary screen (AID 483;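 active = visual image review flags a hit and inhibition of aggregation exceeds 20%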;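 also: compound exposure lasted 3 days before fixation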;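 as to nuclei count: percent of the per-plate median nuclei count of sample wells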); details: exon1htt(103Q)mCFP cell line, aggregate imaging, at 2 µM; inhibition of aggregation: stronger effect = higher value; nuclei count: measured here: cell count, toxicity
# [3] = endothelial E-selectin expression blockers – imaging, HUVEC, immunofluorescence, MLSMR starter and 10KST1 sets, primary screen (AID 487;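 active = visually confirmed hit in the image check and inhibition above 20%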;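 as to inhibition: signal is fraction of cell area covered by stained E-selectin grains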;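 as to nuclei count: 100% = median nuclei count of all wells on the same plate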); details: HUVEC TNFalpha-induced E-selectin immunofluorescence imaging, at 2 µM; inhibition: stronger effect = higher value; nuclei count: measured here: cell number, toxicity
# [4] = biological target: Voltage-gated potassium channel subunit beta-2 (Rattus norvegicus) (UniProt P62483); experiment: inhibitors of rat Kvbeta2 reductase activity – biochemical, NADPH fluorescence, primary screen (AID 622); details: recombinant KvBeta, 4-cyanobenzaldehyde reduction, at 10 µM, stronger effect = higher value;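 also: slope of raw intensity against log time taken from 70 to 1610 s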
# [5] = biological target: Voltage-gated potassium channel subunit beta-2 (Rattus norvegicus) (UniProt P62483); experiment: enhancers of rat Kvbeta2 NADPH turnover – biochemical, NADPH fluorescence, primary screen (AID 623;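 active = NADPH fluorescence slope more negative than the mean of all samples by about 3 SD, 99.7% confidence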;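 also: fluorescence intensity change per second fitted from 20 to 320 s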); details: Recombinant KvBeta, NADPH fluorescence decrease slope, 10 min; at 10 µM; stronger effect = lower value
# [6] = biological target: Alpha-2C adrenergic receptor (Homo sapiens) (UniProt P18825); experiment: compounds altering alpha2C-coupled GIRK flux – cell-based, HEK293 alpha2C/GIRK1/2, thallium flux, primary screen (AID 624;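 active = fluorescence slope after compound addition differing from the mean of all screened samples at 99.7% confidence, in either direction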;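 also: slope of fluorescence ratio to pre-addition baseline per second over 15 to 24 s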); details: thallium flux BTC fluorescence, at 10 µM, actives lie on both sides
# [7] = blockers of RIG-like receptor reporter activation – cell-based, Sendai virus stimulus, luciferase, 10K MLSCN set, TLR/RLR signaling modifier project, primary screen (AID 602276;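 active = inhibition at or above 50% at 10 µM; inactive = inhibition below 50%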;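 also: firefly luciferase from ISG56 promoter only with Renilla not read in this screen; 0% = Sendai virus plus DMSO and 100% = medium plus DMSO without virus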); details: HEK293 RL24 IRF3 luciferase reporter, at 10 µM, stronger effect = higher value
# [8] = TLR3 IRF3 reporter activation blockers – cell-based, poly I:C stimulus, luciferase, 10K MLSCN set, primary screen (AID 602277;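 active = inhibition of the reporter signal at or above 50%; inactive = inhibition below 50%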); details: HEK293-TLR3 RL24 IRF3 luciferase reporter, at 10 µM, stronger effect = higher value
# Voltage-gated potassium channel subunit beta-2 (Rattus norvegicus), sequence (P62483 whole entry, looked up): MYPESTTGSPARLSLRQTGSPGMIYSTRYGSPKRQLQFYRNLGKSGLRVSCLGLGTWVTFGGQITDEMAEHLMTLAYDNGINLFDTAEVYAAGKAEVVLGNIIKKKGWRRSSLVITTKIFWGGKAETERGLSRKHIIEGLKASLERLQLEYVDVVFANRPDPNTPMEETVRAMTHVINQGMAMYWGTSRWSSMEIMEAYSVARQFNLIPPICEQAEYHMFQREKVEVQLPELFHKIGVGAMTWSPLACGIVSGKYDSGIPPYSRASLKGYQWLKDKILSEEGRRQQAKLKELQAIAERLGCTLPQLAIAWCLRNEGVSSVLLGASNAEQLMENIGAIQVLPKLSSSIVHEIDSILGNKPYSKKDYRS
# Alpha-2C adrenergic receptor (Homo sapiens), sequence (P18825 whole entry, looked up): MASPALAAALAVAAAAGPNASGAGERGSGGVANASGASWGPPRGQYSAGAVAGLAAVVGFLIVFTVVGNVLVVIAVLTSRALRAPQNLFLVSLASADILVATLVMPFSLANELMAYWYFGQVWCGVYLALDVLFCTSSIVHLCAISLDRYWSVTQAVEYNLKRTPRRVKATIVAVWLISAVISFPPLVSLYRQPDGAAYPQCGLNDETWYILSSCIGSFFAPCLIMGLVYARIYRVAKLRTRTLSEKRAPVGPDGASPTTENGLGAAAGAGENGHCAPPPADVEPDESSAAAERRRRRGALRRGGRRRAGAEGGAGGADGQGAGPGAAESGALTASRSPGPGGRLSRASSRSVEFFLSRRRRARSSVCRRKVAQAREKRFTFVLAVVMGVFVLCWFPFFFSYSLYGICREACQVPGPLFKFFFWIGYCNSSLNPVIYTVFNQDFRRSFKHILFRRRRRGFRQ
Structure (SMILES),cell count [1],inhibition [1],inhibition of aggregation [2],nuclei count [2],inhibition [3],nuclei count [3],fluorescence slope [4],NADPH fluorescence slope [5],slope [6],inhibition [7],inhibition [8]
CCn1c(C(=O)N2CCC(C(=O)N3CCN(c4ccccn4)CC3)CC2)cc2sccc21,663,-12.8% (inactive),27.4% (inactive),105%,-79.6% (inactive),121%,-0.578 (inactive),-4.7e-05 (inactive),0.00642 (inactive),-5.71% (inactive),-29% (inactive)
O=C(NCc1ccco1)c1cccn2c(=O)c3sccc3nc12,452,-1.9% (inactive),-0.8% (inactive),96%,19.6% (inactive),101%,-0.112 (inactive),-7.3e-06 (inactive),0.00303 (inactive),-2.36% (inactive),-2.82% (inactive)
CC(=O)C1=C(C)NC(=O)NC1c1cccc(O)c1 (centres undefined),454,7.3% (inactive),0% (inactive),111%,-36.2% (inactive),110%,-0.399 (inactive),-5e-05 (inactive),0.00509 (inactive),14.2% (inactive),16% (inactive)
CCN(CC)C(=O)C1CCCN(Cc2ccc(N(C)C)cc2)C1 (centres undefined),376,0% (inactive),-25.6% (inactive),99%,-48.8% (inactive),124%,-0.462 (inactive),7.7e-05 (inactive),0.00605 (inactive),17.9% (inactive),26.8% (inactive)
CCOn1c(=O)c(=O)n(OCc2ccccc2)c2ccccc21,355,0.3% (inactive),13% (inactive),97.7%,-32.9% (inactive),120%,-0.345 (inactive),-5.2e-05 (inactive),0.00578 (inactive),19.9% (inactive),25% (inactive)
CCc1cc(C(=O)OC)c(NC(=O)CCC(=O)O)s1,719,-5.2% (inactive),3.9% (inactive),117%,-24% (inactive),106%,-0.392 (inactive),3.6e-05 (inactive),0.0103 (inactive),-0.441% (inactive),97.6% (active)
CN(C)S(=O)(=O)NC(c1ccccc1)c1ccccc1,671,5.8% (inactive),3.3% (inactive),102%,14.6% (inactive),99.9%,-0.413 (inactive),-3.1e-05 (inactive),0.00605 (inactive),20.5% (inactive),21.8% (inactive)
COc1ccc(N(CC(=O)Nc2cc(C)ccc2C)S(=O)(=O)c2c(C)nn(C)c2C)cc1,499,-2.3% (inactive),30.5% (inactive),65.3%,-8.4% (inactive),101%,-0.603 (inactive),-2.9e-05 (inactive),0.0057 (inactive),-2.9% (inactive),21.3% (inactive)
O=c1oc2c3c4c(cc2s1)CCCN4CCC3,441,7.4% (inactive),-6.4% (inactive),100%,-17.7% (inactive),119%,-0.463 (inactive),-6e-05 (inactive),0.00368 (inactive),7.3% (inactive),31.7% (inactive)
O=C(CS(=O)CC(=O)Nc1cccc2c1CCCC2)Nc1ccc(F)cc1 (centres undefined),210,2.1% (inactive),-8.6% (inactive),84.1%,26.9% (inactive),80.2%,-0.621 (inactive),1e-05 (inactive),0.00343 (inactive),12.7% (inactive),18.9% (inactive)
CCOc1ccccc1C(=O)NC(C)c1ccc2c(c1)OCO2 (centres undefined),368,0.8% (inactive),0.3% (inactive),122%,-6.7% (inactive),92.4%,-0.523 (inactive),-5.4e-05 (inactive),0.00595 (inactive),15.1% (inactive),-8.04% (inactive)
CC1CN=C(N(C(=O)Nc2ccccc2)c2ccc(S(=O)(=O)N3CCOCC3)cc2)S1 (centres undefined),476,-4.8% (inactive),11.9% (inactive),95.4%,-38.9% (inactive),112%,-0.356 (inactive),-5.2e-05 (inactive),0.00838 (inactive),3.57% (inactive),6.41% (inactive)
COc1ccc(S(=O)(=O)NC(C)C(=O)Nc2cccc(C(C)=O)c2)cc1 (centres undefined),255,2.4% (inactive),14.5% (inactive),97.3%,-2.9% (inactive),62.6%,-0.402 (inactive),-2.7e-05 (inactive),0.00498 (inactive),14.3% (inactive),15.3% (inactive)
O=C(NC1CCCC1)c1ccc2nc[nH]c2c1,427,10.2% (inactive),0.8% (inactive),101%,-41.4% (inactive),114%,-0.62 (inactive),-3.9e-06 (inactive),0.00786 (inactive),9.91% (inactive),13.1% (inactive)
